Bioassay records: PubChem, National Center for Advancing Translational Sciences (NCATS)
The list is not random: actives were taken first. Their share in the collection is about 2.4%.
D2 antagonist: HTS Assay for Allosteric Antagonists of the Human D2 Dopamine Receptor: Primary Screen for Antagonists; inhibition, % at 10 µM; hit rate 2% among 340,000; D(2) dopamine receptor (Homo sapiens), P14416; HEK293 TREx D2 cells, calcium flux, dopamine EC80; in the data active = inhibition above about 30%; inactive = below that, where a call was filed
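Tetracycline-induced HEK293 TREx cells expressing D2 receptor forced-coupled to calcium signalling, loaded with no-wash calcium dye. Compounds added and calcium flux read 180 s, then dopamine added at EC80 and read a further 180 s.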
D2 PAM-1: HTS Assay for Positive Allosteric Modulators of the Human D2 Dopamine Receptor: Primary Screen for Potentiators | D(2) dopamine receptor (Homo sapiens), P14416 | HEK293 T-REx D2, calcium flux, EC20 dopamine potentiation | potentiation, % at 10 µM | hit rate 0.34% among 340,000 | AID 485347, 2010;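 active = potentiation over 3 SD above the plate norm, cut at about 30% in these data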
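Using a no-wash calcium dye in inducible, force-coupled HEK293 Trex cells expressing D2, we tracked fluorescence each second for 180 s after compound, then for 180 s after EC20 dopamine to detect augmented signalling.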
D2 ag-1: Beta-Arrestin HTS for Positive Allosteric Modulators of the Human D2 Dopamine Receptor: Agonists | D(2) dopamine receptor (Homo sapiens), P14416 | DiscoveRx PathHunter D2 beta-arrestin, luminescence, 90 min; 100% = 57 uM dopamine signal | activation, % (no concentration beside the values) | hit rate 0.084% among 360,000; in the data active = activation above about 40%; inconclusive = between about 15% and that limit
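DiscoveRx PathHunter D2 beta-arrestin cells (2,100/well) attached overnight, then compound-stimulated 90 min at 37 C in HBSS/10 mM HEPES/0.1% Tween-20 buffer; beta-galactosidase complementation read by luminescence after 1 h at ambient temperature. Dopamine 57 uM final (EC100) as control.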
D2 ag-2: HTS Assay for Allosteric Agonists of the Human D2 Dopamine Receptor: Primary Screen for Agonists. AID 485358, 2010. activation, % at 2 µM. hit rate 0.53% among 340,000. D(2) dopamine receptor (Homo sapiens), P14416. HEK293 T-REx D2 cells, calcium flux agonist mode;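 active = activation over 3 SD above normal in the single-dose calcium agonist read, cut at about 30% in these data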
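Calcium-flux readout, 1 cycle/sec over 180 s following compound pin transfer, in inducible HEK293 Trex D2 cells (force-coupled); dopamine controls included. Positive calcium responses during this window marked compounds as potential agonists.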
D2 PAM-2: Beta-Arrestin HTS for Positive Allosteric Modulators of the Human D2 Dopamine Receptor: Potentiators | D(2) dopamine receptor (Homo sapiens), P14416 | DiscoveRx D2 beta-arrestin cells, luminescence, 90 min; 100% = 57 uM dopamine signal | potentiation, % (no concentration beside the values) | hit rate 0.23% among 360,000 | AID 624464, 2012; in the data active = potentiation above about 50%; inconclusive = mostly about 30% to 49%
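PathHunter beta-arrestin assay in DiscoveRx D2 cells. Compounds were added with an EC20 of dopamine (50 nM final) for 90 min at 37 deg C. Luminescence was read 1 h after detection reagent, with 57 uM dopamine as the EC100 control.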
D3 arrestin ag: qHTS of D3 Dopamine Receptor Agonist: D3 Dopamine Receptor B-arrestin Agonist Confirmatory Assay; hit rate 4% among 2,300; DiscoveRx D3 beta-arrestin cells, luminescence, 90 min; shares compounds with D2 ag-2; Potency, µM (highest dose often 76.9 µM), actives largely listed as activators; AID 720506, 2013; also: nearly all actives have a fitted effect of over 70% in size
Target sequence (P35462 whole entry, looked up): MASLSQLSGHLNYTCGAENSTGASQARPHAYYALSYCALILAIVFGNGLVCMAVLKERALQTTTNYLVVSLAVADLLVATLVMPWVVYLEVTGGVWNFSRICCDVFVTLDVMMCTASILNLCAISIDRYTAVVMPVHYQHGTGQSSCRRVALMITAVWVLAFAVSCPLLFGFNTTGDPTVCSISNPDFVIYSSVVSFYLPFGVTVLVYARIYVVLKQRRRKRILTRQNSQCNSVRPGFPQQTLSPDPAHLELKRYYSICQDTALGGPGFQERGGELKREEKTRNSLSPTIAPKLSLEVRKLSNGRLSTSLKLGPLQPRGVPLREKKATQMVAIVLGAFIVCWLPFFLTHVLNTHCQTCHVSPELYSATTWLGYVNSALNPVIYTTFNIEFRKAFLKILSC
D2 ag-3: qHTS of D3 Dopamine Receptor Agonist: D2 Dopamine Receptor B-arrestin Agonist Counterscreen; Potency, µM (top dose mostly 76.9 µM), hits mostly activators; shares compounds with D2 ag-2; AID 720507, 2013; DiscoveRx PathHunter D2 beta-arrestin, luminescence, 90 min; response scale: percent relative to full dopamine signal; hit rate 5.9% among 2,300; also: nearly all actives have a fitted effect of over 70% in size
Of the large screens only hits and unclear results are named; the others gave an inactive call (follow-up assays come after a bar, where shown). Unless noted, calls follow the shape of the dose curve; as a rule, active = well fitted activation curve with a large enough effect; inconclusive = small, poorly fitted or top-dose-only effect; inactive = flat fitted curve, though single readings scatter.

O=C(C1CCCN(S(=O)(=O)c2cccc3cccnc23)C1)N1CCN(c2ccccc2F)CC1 (centres undefined)	D2 antagonist 37.0 | D3 arrestin ag inactive | D2 ag-3 inconclusive
COCCCn1c(SCC(=O)NC2CCS(=O)(=O)C2)nnc1-c1ccc(Cl)cc1 (centres undefined)	none | D3 arrestin ag inactive | D2 ag-3 inactive
CN(Cc1ccccc1)C(=O)c1nc2ccccn2c1CNCCOc1cccnc1	D2 ag-2 41 | D3 arrestin ag inactive | D2 ag-3 inactive
O=C(NCC1CCCO1)C(=O)NCC(c1ccco1)N1CCN(c2ccccc2F)CC1 (centres undefined)	D2 antagonist 48, D2 ag-2 58 | D3 arrestin ag 32µM | D2 ag-3 inconclusive
COc1ccc(OCC(=O)Nc2cc(-c3nc4ccccc4o3)ccc2Cl)cc1	none (no result: D2 antagonist, D2 ag-1, D2 PAM-2)
CC1CCCCN1C(=O)C12CCC(C)(C(=O)C1)C2(C)C (centres undefined)	none (no result: D2 antagonist, D2 PAM-1, D2 ag-2)
O=[N+]([O-])c1cccc(-c2nnc(C34CC5CC(CC(C5)C3)C4)o2)c1	none
O=C(CN1CCN(c2ccccc2)CC1)Nc1ccc(-n2cnnn2)cc1	D2 antagonist 51, D2 ag-2 69 | D3 arrestin ag inconclusive | D2 ag-3 inconclusive
O=C(c1cccs1)N1CCN(C/C=C/c2ccccc2)CC1	D2 antagonist 69, D2 ag-2 53 | D3 arrestin ag inconclusive | D2 ag-3 inconclusive
COCCNC(=O)c1cc2c(=O)n(C)c3ccccc3c2n1C	none
CSc1ccc(/C=C/c2nc3ccccc3n2S(=O)(=O)c2ccc(Br)cc2)cc1	none (no result: D2 antagonist, D2 ag-1, D2 PAM-2)
CN1CCN(C2Cc3ccccc3Sc3cc(C(F)(F)F)ccc32)CC1 (centres undefined)	none (no result: D2 antagonist, D2 PAM-1, D2 ag-2)
N#Cc1c(NCCO)nc(NCc2ccccc2)c2c1CCN(Cc1ccccc1)C2	none
Cc1ccc(S(=O)(=O)N2CCC(C(=O)OCC(=O)NCc3cccc(Cl)c3)CC2)cc1C	none (no result: D2 antagonist, D2 PAM-1, D2 ag-2)
CC(C)(C)c1ccc(OCC(=O)N(Cc2ccco2)Cc2ccccc2F)cc1	none (no result: D2 antagonist, D2 ag-1, D2 PAM-2)
O=c1cc(CN2CCN(c3ccc(O)cc3)CC2)nc2scc(-c3ccccc3)n12	none | D3 arrestin ag 35.5µM | D2 ag-3 inactive
COc1ccccc1C(=O)NC(CCSC)C(=O)OCC(=O)N1CCCC1=O (centres undefined)	none | D3 arrestin ag inactive | D2 ag-3 inactive
COc1cc2[nH]c3c(=O)n4c(nc3c2cc1OC)SCCC4	none | D3 arrestin ag inactive | D2 ag-3 inactive
O=C(CN1CCN(c2ccccc2)CC1)Nc1ccc2c(c1)OCCO2	D2 antagonist 45, D2 ag-2 56 | D3 arrestin ag inactive | D2 ag-3 inconclusive
Cc1ccc(S(=O)(=O)c2nnn3c2nc(N2CCC(C)CC2)c2cc(Cl)ccc23)cc1C	none (no result: D2 antagonist, D2 ag-1, D2 PAM-2)
O=C(N/C(=C\c1ccc(Br)cc1)C(=O)N1CCOCC1)c1ccc(Br)o1	none (no result: D2 PAM-1)
COc1ccccc1CNC(=O)CC1N=C2c3ccccc3N=C(SCC(=O)Nc3ccc(F)cc3)N2C1=O (centres undefined)	none (no result: D2 antagonist, D2 ag-1, D2 PAM-2)
C=CCc1ccc(OCC(O)CN2CCN(c3ccccc3OC)CC2)c(OC)c1 (centres undefined)	none
Cc1ncsc1CCOC(=O)c1ccc(N2CCOCC2)c([N+](=O)[O-])c1	none | D3 arrestin ag inconclusive | D2 ag-3 inconclusive
O=C1N/C(=C/c2cccs2)C(=O)N1Cc1ccccc1F	none
CC1(C(=O)NCCC(F)(F)F)Cc2c(-c3cccc(C(N)=O)c3)ccnc2O1 (centres undefined)	none (no result: D2 antagonist, D2 PAM-1, D2 ag-2)
Cc1cc(C)c(C#N)c(N2CCCC2)n1	none
COc1ccc(-c2[nH]ncc2CN2CCN(c3ccccn3)CC2)c(OC)c1	D2 antagonist 57, D2 ag-2 69 | D3 arrestin ag inactive | D2 ag-3 inactive
COc1ccc(N(CC(=O)Nc2ccc3c(c2)OCO3)S(=O)(=O)c2ccccc2)cc1OC	none
Cc1cc(NC(=O)c2ccco2)ccc1-n1cnnn1	none (no result: D2 antagonist, D2 PAM-1, D2 ag-2) | D3 arrestin ag inactive | D2 ag-3 inactive
O=C(c1cncc(Br)c1)N1CCN(c2ccc(N3CCOCC3)nn2)CC1	none
CCC(=O)N/N=C/c1ccc(OS(=O)(=O)c2ccccc2)cc1	none
CC(=NCCc1ccccc1)C1=C(O)CCC1=O	D2 ag-2 42 | D3 arrestin ag inactive | D2 ag-3 inactive
COc1cc(C#Cc2c(-c3ccccc3OC)oc3ccccc23)cc(OC)c1	none | D3 arrestin ag inactive | D2 ag-3 inactive
COc1ccccc1CN1CCN(C(=O)c2ccco2)CC1	D2 antagonist 85, D2 ag-1 67, D2 ag-2 80, D2 PAM-2 53 | D3 arrestin ag inconclusive | D2 ag-3 10µM
CC(=O)c1ccc(NC(=O)CN2CCN(c3ncccn3)CC2)cc1	D2 antagonist 77, D2 ag-1 47, D2 ag-2 74 | D3 arrestin ag inconclusive | D2 ag-3 inconclusive
CN1CCc2c(sc(/N=C/c3cc(C(C)(C)C)ccc3O)c2C#N)C1	D2 antagonist 89.5, D2 ag-1 43.2, D2 ag-2 92.3 | D3 arrestin ag inactive | D2 ag-3 inconclusive
O=C(c1nc2nc(-c3cccs3)cc(C(F)(F)F)n2n1)N1CCN(Cc2ccccc2)CC1	D2 ag-2 65 | D3 arrestin ag inactive | D2 ag-3 inactive
CCC(=O)N1CCc2cc(S(=O)(=O)CCC(=O)Nc3ccc(OC(F)(F)F)cc3)ccc21	none (no result: D2 antagonist, D2 ag-1, D2 PAM-2)
COc1ccc([C@H]2CC(=O)C=C(c3ccc4c5c(cccc35)CC4)C2)cc1	none | D3 arrestin ag inactive | D2 ag-3 inactive
O=C(N1CCN(c2ccccc2)CC1)C(F)(F)C(F)F	none
COc1ccccc1N/C(N)=N/c1nc(C)cc(C)n1	none
CC(=O)c1ccc(NC(=O)CSc2nc(C3CCCC3)nc3c2c(=O)n(C)c(=O)n3C)cc1	none (no result: D2 antagonist, D2 ag-1, D2 PAM-2)
Cc1ccc([N+](=O)[O-])c(OCCN2CCNCC2)c1	D2 antagonist 71, D2 ag-2 68 | D3 arrestin ag inconclusive | D2 ag-3 inactive
Cc1ccc(-c2c(C(=O)N/N=C/c3cccs3)nnn2-c2nonc2N)cc1	none (no result: D2 antagonist, D2 ag-2) | D3 arrestin ag inactive | D2 ag-3 inactive
